PubChem BioAssay (EPA / NIEHS)
Inconclusive results are not listed. Calls of active or inactive are those of the source. How the source made its calls: active means hit-call score of the fitted dose curve at least 0.9, where 1 is the maximum; inconclusive means response in the unintended direction; inactive means score below 0.9.

Columns and labels:
[1] = target: human Beta-secretase (BACE), BACE1 (gene 23621) (UniProt P56817); experiment: NVS_ENZ_hBACE: NovaScreen (NVS) Enzymatic Assay for human Beta-secretase (BACE) (AID 2283140);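 further: hits are inhibitors that reduce fluorescent substrate signal versus DMSO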
In short: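 Fluorescence intensity read-out of protease activity defines this endpoint; signal loss relative to DMSO baseline marks inhibition. Recombinant enzyme from SF9 cells, cell-free format, 1 h exposure. Single-concentration duplicate screen (25 uM) precedes concentration-series follow-up.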

[2] = target: human Colony Stimulating Factor 1 Receptor (CSF1R), CSF1R (gene 1436) (UniProt P07333); experiment: NVS_ENZ_hCSF1R: NovaScreen (NVS) Enzymatic Assay for human Colony Stimulating Factor 1 Receptor (CSF1R) (AID 2283150)
In short: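 Compounds screened in duplicate at 25 uM, then concentration-response (top 50 uM) for those passing threshold such as 30% inhibition; recombinant CSF1R activity measured 1 h post-dosing via fluorescent substrate/product mobility-shift separation, loss of signal versus DMSO.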

[3] = target: human Casein Kinase 1-delta (CK1D), CSNK1D (gene 1453) (UniProt P48730); experiment: NVS_ENZ_hCK1D: NovaScreen (NVS) Enzymatic Assay for human Casein Kinase 1-delta (CK1D) (AID 2283148)
Method: NVS_ENZ_hCK1D is a biochemical, single-readout assay that uses extracted gene-proteins in a cell-free assay. Measurements were taken 1 hour after chemical dosing in a 384-well plate.NVS_ENZ_hCK1D is one of one assay component(s) measured or calculated from the NVS_ENZ_hCK1D assay. It is designed to make measurements of enzyme activity, a form of enzyme reporter, as detected with fluorescence intensity signals by Fluorescence and electrophoretic mobility shift technology.Data from the assay component NVS_ENZ_hCK1D was analyzed into 1 assay endpoint. This assay endpoint, NVS_ENZ_hCK1D, was analyzed in the positive analysis fitting direction relative to DMSO as the negative control and baseline of activity. Using a type of enzyme reporter, loss-of-signal activity can be used to understand changes in the enzymatic activity as they relate to the gene CSNK1D. Furthermore, this assay endpoint can be referred to as a primary readout, because this assay has produced multiple assay endpoints where this one serves a enzymatic activity function. To generalize the intended target to other relatable targets, this assay endpoint is annotated to the kinase intended target family, where the subfamily is serine/threonine kinase. […]

[4] = target: human Caspase 8 (CASP8), CASP8 (gene 841) (UniProt Q14790); experiment: NVS_ENZ_hCASP8: NovaScreen (NVS) Enzymatic Assay for human Caspase 8 (CASP8) (AID 2283146)
In short: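 The primary screen tested compounds in duplicate at a single 25 uM concentration, with actives followed up in concentration series. Activity of recombinant (E. coli) protease was measured by fluorescence 1 h post-dose, as signal loss against DMSO.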

Caspase-3 (Homo sapiens) = Caspase-3 (Homo sapiens) (UniProt P42574); experiment: NVS_ENZ_hCASP3: NovaScreen (NVS) Enzymatic Assay for human Caspase 3 (CASP3) (AID 2283139)
In short: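 Single-concentration screening at 25 uM in duplicate, with concentration-response follow-up to a 50 uM maximum for chemicals passing the threshold. Caspase-3 (human, E. coli-expressed) activity was read as substrate fluorescence after 1 h, with loss of signal relative to DMSO.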

[5] = target: human Dual Specificity Protein Phosphatase 3 (DUSP3), DUSP3 (gene 1845) (UniProt P51452); experiment: NVS_ENZ_hDUSP3: NovaScreen (NVS) Enzymatic Assay for human Dual Specificity Protein Phosphatase 3 (DUSP3) (AID 2283152);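 further: phosphatase activity of recombinant human DUSP3 on a fluorogenic substrate without cells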
In short: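 Cell-free fluorescence-intensity enzyme activity assay with recombinant protein and substrate; loss of signal fitted relative to DMSO baseline. Primary screen in duplicate at 25 uM, actives then run in concentration series; measured 0 h after dosing.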

[6] = target: human AKT serine/threonine Kinase 2 (AKT2), AKT2 (gene 208) (UniProt P31751); experiment: NVS_ENZ_hAKT2: NovaScreen (NVS) Enzymatic Assay for human AKT serine/threonine Kinase 2 (AKT2) (AID 2283141)
In short: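 Cell-free fluorescence/electrophoretic mobility shift readout of recombinant human AKT2 activity, 1 h after chemical dosing. Duplicate primary screen at 25 uM, then singleton concentration-response up to 50 uM; loss of signal versus DMSO baseline.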

[7] = target: human AKT serine/threonine Kinase 1 (AKT1), AKT1 (gene 207) (UniProt P31749); experiment: NVS_ENZ_hAKT1: NovaScreen (NVS) Enzymatic Assay for human AKT serine/threonine Kinase 1 (AKT1) (AID 2283138)
In short: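 Compounds were first tested in duplicate at 25 uM, and those passing a threshold such as 30% inhibition were run in concentration-response to a maximum of 50 uM. Enzyme activity was measured after 1 h by fluorescence following substrate/product mobility-shift separation.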

[8] = target: human Epidermal Growth Factor Receptor (EGFR), EGFR (gene 1956) (UniProt P00533); experiment: NVS_ENZ_hEGFR: NovaScreen (NVS) Enzymatic Assay for human Epidermal Growth Factor Receptor (EGFR) (AID 2283151)
In short: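 Cell-free kinase assay, fluorescence plus electrophoretic mobility shift separating substrate and product, read 1 hour after dosing; loss of signal vs DMSO. Duplicate screen at 25 uM, then concentration-response to 50 uM.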

[9] = target: human Aurora Kinase A - serine/threonine-protein Kinase 6 (AurA), AURKA (gene 6790) (UniProt O14965); experiment: NVS_ENZ_hAurA: NovaScreen (NVS) Enzymatic Assay for human Aurora Kinase A - serine/threonine-protein Kinase 6 (AurA) (AID 2283142)
In short: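 Recombinant human AurA activity read by fluorescence after mobility-shift separation of product from substrate; 1 hour incubation. Chemicals first run in duplicate at 25 uM, then concentration series to 50 uM if over threshold; fitted relative to DMSO.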

Chain of human Beta-secretase (BACE), BACE1 (gene 23621) (P56817 whole entry, looked up): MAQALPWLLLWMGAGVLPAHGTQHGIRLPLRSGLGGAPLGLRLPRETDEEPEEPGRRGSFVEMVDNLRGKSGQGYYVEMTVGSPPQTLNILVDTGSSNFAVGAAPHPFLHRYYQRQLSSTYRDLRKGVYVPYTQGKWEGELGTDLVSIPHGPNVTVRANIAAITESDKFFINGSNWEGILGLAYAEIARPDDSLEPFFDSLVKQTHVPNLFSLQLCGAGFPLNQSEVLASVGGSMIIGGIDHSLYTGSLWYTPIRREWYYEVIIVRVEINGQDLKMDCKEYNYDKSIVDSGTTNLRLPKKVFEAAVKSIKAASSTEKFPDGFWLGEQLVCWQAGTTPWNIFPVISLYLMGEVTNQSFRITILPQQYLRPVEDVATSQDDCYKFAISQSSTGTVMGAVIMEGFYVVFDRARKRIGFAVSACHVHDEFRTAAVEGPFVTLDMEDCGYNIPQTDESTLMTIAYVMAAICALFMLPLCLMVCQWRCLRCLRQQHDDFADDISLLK
Chain of human Dual Specificity Protein Phosphatase 3 (DUSP3), DUSP3 (gene 1845) (P51452 whole entry, looked up): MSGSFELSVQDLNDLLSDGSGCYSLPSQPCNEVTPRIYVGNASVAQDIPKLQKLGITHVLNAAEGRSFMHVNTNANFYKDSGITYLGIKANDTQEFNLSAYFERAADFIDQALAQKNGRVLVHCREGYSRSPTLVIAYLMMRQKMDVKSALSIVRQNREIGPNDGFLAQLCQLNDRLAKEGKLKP
Chain of human Colony Stimulating Factor 1 Receptor (CSF1R), CSF1R (gene 1436) (P07333 whole entry, looked up): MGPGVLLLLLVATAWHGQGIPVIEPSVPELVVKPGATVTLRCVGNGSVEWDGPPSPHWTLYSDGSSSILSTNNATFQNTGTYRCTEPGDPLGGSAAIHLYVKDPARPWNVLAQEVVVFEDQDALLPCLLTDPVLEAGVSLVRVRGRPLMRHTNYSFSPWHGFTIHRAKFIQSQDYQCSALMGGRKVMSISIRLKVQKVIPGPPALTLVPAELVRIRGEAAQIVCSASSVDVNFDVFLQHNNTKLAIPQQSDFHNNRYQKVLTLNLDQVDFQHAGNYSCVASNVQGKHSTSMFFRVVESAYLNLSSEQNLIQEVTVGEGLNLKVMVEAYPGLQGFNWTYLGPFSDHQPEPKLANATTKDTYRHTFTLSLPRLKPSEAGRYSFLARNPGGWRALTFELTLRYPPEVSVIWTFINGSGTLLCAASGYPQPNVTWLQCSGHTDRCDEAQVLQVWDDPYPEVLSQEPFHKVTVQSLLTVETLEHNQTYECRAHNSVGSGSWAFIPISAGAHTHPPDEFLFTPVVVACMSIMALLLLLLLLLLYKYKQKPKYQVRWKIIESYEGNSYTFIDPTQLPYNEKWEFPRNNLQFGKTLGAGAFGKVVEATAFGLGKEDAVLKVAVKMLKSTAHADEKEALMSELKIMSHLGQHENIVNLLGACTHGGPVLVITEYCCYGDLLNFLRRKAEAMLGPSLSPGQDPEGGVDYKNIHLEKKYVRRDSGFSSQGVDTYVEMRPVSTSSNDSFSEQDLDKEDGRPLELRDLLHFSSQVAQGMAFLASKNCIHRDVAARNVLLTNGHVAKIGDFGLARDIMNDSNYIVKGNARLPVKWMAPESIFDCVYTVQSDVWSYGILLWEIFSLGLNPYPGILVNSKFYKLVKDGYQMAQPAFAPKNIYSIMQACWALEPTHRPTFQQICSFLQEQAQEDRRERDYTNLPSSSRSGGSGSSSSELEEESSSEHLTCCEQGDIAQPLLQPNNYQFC
Chain of human AKT serine/threonine Kinase 1 (AKT1), AKT1 (gene 207) (P31749 whole entry, looked up): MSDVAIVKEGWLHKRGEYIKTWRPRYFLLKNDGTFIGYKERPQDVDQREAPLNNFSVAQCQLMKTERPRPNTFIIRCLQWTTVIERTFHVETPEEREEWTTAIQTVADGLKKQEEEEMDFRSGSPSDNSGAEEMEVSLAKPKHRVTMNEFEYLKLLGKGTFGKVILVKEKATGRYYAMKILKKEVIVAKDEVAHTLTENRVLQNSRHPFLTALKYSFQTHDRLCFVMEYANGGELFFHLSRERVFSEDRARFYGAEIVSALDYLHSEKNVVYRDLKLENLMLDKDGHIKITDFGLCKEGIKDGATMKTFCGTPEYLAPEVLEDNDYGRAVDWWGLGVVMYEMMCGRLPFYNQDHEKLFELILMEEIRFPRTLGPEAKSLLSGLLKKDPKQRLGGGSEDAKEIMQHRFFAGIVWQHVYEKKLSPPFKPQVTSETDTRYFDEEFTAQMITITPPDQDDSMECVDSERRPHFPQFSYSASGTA
Chain of human Casein Kinase 1-delta (CK1D), CSNK1D (gene 1453) (P48730 whole entry, looked up): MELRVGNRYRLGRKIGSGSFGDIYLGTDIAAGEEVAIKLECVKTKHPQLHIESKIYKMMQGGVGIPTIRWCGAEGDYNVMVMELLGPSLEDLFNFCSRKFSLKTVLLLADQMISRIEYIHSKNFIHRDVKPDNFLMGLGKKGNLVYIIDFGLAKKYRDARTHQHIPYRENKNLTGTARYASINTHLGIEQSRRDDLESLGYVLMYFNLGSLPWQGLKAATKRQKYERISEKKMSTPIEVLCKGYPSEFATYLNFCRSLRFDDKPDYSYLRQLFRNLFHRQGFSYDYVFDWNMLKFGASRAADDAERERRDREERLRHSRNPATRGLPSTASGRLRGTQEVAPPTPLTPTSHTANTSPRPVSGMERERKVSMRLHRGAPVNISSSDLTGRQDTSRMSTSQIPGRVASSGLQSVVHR
Chain of Caspase-3 (Homo sapiens) (P42574 whole entry, looked up): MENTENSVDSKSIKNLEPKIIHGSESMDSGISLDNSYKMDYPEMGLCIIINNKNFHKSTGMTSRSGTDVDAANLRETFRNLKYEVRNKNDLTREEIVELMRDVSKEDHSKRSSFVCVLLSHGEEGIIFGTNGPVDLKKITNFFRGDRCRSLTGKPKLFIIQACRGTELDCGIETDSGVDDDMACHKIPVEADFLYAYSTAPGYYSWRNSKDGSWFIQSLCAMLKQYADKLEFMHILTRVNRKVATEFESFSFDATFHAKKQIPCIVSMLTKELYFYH
Chain of human Epidermal Growth Factor Receptor (EGFR), EGFR (gene 1956) (P00533 whole entry, looked up): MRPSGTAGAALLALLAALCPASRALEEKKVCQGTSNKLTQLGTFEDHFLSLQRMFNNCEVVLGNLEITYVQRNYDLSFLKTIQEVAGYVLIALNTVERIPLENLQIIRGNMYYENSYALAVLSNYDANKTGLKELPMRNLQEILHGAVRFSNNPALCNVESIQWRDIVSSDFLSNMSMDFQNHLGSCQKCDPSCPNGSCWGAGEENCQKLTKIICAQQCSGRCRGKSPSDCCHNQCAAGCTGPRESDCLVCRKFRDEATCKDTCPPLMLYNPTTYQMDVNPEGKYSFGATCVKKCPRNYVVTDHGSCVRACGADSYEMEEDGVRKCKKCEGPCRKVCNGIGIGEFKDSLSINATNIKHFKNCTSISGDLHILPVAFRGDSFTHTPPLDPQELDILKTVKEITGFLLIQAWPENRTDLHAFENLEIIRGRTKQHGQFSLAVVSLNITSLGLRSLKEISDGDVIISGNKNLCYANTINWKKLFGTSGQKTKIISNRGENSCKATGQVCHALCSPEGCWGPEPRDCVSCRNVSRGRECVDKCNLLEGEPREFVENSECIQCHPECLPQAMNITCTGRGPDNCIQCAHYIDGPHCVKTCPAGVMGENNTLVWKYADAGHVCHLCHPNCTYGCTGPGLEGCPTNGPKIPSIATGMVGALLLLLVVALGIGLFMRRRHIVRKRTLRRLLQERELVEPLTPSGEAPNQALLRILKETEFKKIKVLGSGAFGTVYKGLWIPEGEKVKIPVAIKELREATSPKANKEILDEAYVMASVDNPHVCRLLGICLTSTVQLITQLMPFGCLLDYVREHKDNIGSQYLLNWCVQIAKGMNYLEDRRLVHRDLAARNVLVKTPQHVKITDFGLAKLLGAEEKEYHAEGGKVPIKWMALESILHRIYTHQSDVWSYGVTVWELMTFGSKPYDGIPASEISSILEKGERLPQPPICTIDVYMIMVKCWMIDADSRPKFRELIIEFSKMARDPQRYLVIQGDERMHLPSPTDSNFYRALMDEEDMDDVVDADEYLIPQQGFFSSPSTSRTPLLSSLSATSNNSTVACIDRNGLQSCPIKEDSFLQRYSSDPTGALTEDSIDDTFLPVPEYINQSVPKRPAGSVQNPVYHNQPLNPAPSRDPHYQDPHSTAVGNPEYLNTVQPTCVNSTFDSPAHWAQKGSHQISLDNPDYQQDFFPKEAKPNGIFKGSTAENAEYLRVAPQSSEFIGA
Chain of human AKT serine/threonine Kinase 2 (AKT2), AKT2 (gene 208) (P31751 whole entry, looked up): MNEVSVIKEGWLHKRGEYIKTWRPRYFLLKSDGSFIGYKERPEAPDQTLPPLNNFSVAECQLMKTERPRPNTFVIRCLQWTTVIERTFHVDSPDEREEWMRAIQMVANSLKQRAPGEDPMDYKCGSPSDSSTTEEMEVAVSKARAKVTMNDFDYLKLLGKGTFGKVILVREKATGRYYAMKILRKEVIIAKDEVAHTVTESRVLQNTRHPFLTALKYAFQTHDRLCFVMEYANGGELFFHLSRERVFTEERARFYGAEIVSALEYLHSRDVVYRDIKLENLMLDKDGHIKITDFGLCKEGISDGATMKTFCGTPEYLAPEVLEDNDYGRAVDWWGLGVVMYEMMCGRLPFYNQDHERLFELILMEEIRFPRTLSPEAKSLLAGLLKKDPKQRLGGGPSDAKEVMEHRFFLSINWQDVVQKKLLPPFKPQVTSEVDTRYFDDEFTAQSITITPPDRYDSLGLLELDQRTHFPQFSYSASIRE
Chain of human Caspase 8 (CASP8), CASP8 (gene 841) (Q14790 whole entry, looked up): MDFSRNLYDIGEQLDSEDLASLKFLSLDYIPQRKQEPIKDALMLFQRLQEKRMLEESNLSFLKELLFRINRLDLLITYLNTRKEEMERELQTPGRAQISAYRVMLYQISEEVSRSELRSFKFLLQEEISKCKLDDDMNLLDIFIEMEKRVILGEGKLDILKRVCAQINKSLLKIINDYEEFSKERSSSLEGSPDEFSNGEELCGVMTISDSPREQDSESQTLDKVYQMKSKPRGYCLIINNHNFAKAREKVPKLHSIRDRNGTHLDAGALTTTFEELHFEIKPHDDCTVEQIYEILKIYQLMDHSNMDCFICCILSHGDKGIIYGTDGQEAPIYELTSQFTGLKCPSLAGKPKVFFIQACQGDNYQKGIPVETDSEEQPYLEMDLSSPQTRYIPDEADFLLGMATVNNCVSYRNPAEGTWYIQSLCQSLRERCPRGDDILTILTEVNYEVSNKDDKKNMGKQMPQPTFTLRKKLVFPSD

## Cn1sc(Cl)cc1=O
[1]
  outcome: inactive
[2]
  outcome: inactive

## CCCCCCCCc1ccc(O)cc1
[3]
  outcome: inactive
[2]
  outcome: inactive

## O=c1[nH]c(=O)[nH]c(=O)[nH]1
[4]
  outcome: inactive

## O=[N+]([O-])c1ccc(O)c([N+](=O)[O-])c1
Caspase-3 (Homo sapiens)
  outcome: inactive
[3]
  outcome: inactive

## COP(=S)(OC)Oc1c(Cl)cc(C)cc1Cl
[5]
  AC50: 20.9 µM (active)

## CC(C)(OO)c1ccccc1
[6]
  outcome: inactive

## CCC(=O)C(CC(C)N(C)C)(c1ccccc1)c1ccccc1 (stereo unspecified)
[7]
  outcome: inactive

## COP(=S)(OC)Oc1cc(Cl)c(Cl)cc1Cl
[5]
  AC50: 11.8 µM (active)

## C=C(C)C(=O)[O][Sn]([CH2]CCC)([CH2]CCC)[CH2]CCC
[1]
  AC50: 8.77 µM (active)
[5]
  AC50: 10.9 µM (active)

## CC(=O)[O][Hg][c]1ccccc1
Caspase-3 (Homo sapiens)
  AC50: 25 µM (active)
[4]
  AC50: 8.22 µM (active)
[8]
  AC50: 9.71 µM (active)

## CCN1CCC2(CC1)COc1cc3c(cc12)N(C(=O)c1ccc(-c2ccc(-c4nnc(C)o4)cc2C)cc1)CC3
[1]
  AC50: 28.3 µM (active)

## CC(C)CCCCCCOC(=O)c1ccccc1C(=O)OCCCCCCC(C)C
[1]
  AC50: 8.09 µM (active)

## O=C1C2(Cl)C3(Cl)C4(Cl)C(Cl)(Cl)C5(Cl)C3(Cl)C1(Cl)C5(Cl)C24Cl (stereo unspecified)
[1]
  outcome: inactive
[9]
  outcome: inactive

## COc1cc2c(cc1OC)[C@@]13CCN4CC5=CCO[C@H]6CC(=O)N2[C@H]1[C@H]6[C@H]5C[C@H]43
[1]
  AC50: 6.44 µM (active)

## Nc1cccc2ccccc12
[5]
  AC50: 17 µM (active)

## ClC1(Cl)C2(Cl)C3(Cl)C4(Cl)C(Cl)(Cl)C5(Cl)C3(Cl)C1(Cl)C5(Cl)C24Cl (stereo unspecified)
[7]
  outcome: inactive
[6]
  outcome: inactive
[2]
  outcome: inactive
[8]
  outcome: inactive
[5]
  outcome: inactive

## C=CC(=O)OCCCCCC(C)C
[7]
  outcome: inactive

## O=C(O)C(F)(F)C(F)(F)C(F)(F)C(F)(F)C(F)(F)C(F)(F)F
[1]
  AC50: 18.6 µM (active)

## Nc1ncc([N+](=O)[O-])s1
[5]
  AC50: 2.36 µM (active)

## O=C(O)C(F)(F)C(F)(F)C(F)(F)C(F)(F)C(F)(F)C(F)(F)C(F)(F)C(F)(F)C(F)(F)C(F)(F)F
[7]
  AC50: 1.59 µM (active)
[1]
  AC50: 1.51 µM (active)
[5]
  AC50: 2.72 µM (active)

## CCOP(=S)(OCC)SCSP(=S)(OCC)OCC
[7]
  outcome: inactive
[5]
  AC50: 6.76 µM (active)

## COc1cc(-c2ccc(N)c(OC)c2)ccc1N
[1]
  AC50: 16.4 µM (active)
[5]
  AC50: 7.49 µM (active)

## CCOP(=S)(OCC)Oc1nc(Cl)c(Cl)cc1Cl
[5]
  AC50: 6.51 µM (active)

## COP(=S)(OC)Oc1ccc(Sc2ccc(OP(=S)(OC)OC)cc2)cc1
[1]
  AC50: 2.51 µM (active)

## COP(=S)(OC)Oc1ccc(S(=O)(=O)N(C)C)cc1
[5]
  AC50: 7.43 µM (active)

## O=C(Nc1ccc2[nH]ccc2c1)c1cc2cc(F)ccc2n1Cc1cccc(F)c1
[1]
  outcome: inactive
